Screen size: about 310,000 compounds; about 14,000 (4.5%) showed an effect of 50% or more. Effects have a minus sign here. For the sample, strong results were picked, then their nearest neighbours and some compounds at random.
target: human ether-à-go-go-related gene (hERG) potassium channel (human, UniProt Q12809); assay: primary screen, population patch clamp on CHO cells stably expressing hERG; higher = less effect of the substance
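Further: peak tail current of the secondary pulse compared with the same well before compound.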

Chain of human ether-à-go-go-related gene (hERG) potassium channel (Q12809 whole entry, looked up): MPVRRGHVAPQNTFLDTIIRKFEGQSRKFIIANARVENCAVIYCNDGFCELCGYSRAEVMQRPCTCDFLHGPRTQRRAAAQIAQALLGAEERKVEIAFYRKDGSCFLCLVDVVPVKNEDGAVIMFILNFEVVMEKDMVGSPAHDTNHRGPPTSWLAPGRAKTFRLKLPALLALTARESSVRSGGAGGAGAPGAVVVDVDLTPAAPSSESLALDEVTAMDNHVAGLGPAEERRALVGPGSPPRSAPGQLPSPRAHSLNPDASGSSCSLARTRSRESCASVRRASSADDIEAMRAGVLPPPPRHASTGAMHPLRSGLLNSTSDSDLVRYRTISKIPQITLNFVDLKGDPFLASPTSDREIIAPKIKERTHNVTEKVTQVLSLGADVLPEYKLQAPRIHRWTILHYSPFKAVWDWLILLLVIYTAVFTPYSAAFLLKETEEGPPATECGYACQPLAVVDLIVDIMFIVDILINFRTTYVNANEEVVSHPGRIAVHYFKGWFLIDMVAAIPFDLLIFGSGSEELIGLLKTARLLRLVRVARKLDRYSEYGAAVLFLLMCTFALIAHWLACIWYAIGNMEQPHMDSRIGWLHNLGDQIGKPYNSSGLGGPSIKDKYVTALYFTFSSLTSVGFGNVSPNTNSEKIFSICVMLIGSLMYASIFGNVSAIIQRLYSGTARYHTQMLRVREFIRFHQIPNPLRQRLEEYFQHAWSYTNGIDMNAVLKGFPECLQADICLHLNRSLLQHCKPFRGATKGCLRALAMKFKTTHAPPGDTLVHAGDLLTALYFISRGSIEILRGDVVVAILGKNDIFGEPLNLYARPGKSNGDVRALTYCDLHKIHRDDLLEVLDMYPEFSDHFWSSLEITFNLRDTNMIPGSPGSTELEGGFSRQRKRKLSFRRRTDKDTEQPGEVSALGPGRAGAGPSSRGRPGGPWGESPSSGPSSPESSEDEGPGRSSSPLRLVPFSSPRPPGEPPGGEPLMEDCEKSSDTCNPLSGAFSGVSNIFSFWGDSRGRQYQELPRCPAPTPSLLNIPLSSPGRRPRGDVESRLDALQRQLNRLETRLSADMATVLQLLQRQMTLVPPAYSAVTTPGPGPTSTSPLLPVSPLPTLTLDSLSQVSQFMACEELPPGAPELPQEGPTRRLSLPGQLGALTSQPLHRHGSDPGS

First: Clc1ccccc1/C=C/c1nc(-c2cccnc2)no1
Second: CC(C)OCCCNC(=O)c1cc(-c2cccnc2)nc2ccccc12
The “hERG current change (%, negative = inhibition) at 10uM” value of the first is higher: 6.16% for the first, -21.4% for the second.

Going from CCN(CC)c1ccc(NC(=O)c2cnc3ccccn3c2=O)c(C)c1 to CCOc1ccccc1NC(=O)c1nnn(CC(=O)Nc2cc(C)cc(C)c2)c1N, the “hERG current change (%, negative = inhibition) at 10uM” value rises from 4.51% to 15.7%.

Compared with CCOC(=O)c1ccc(NC(=O)c2cccc(C)c2[N+](=O)[O-])cc1, CCOC(=O)c1ccc(NC(=O)CN(C)S(=O)(=O)c2ccc(OC)cc2)cc1 is higher in “hERG current change (%, negative = inhibition) at 10uM” value: 4.73% for the first, 6.82% for the second.

Going from COc1ccc(C(=O)c2nccc3cc(OC)c(OC)cc23)cc1OC to COc1ccc(NC(=S)N2CCN(C(=O)c3ccco3)CC2)cc1OC, the “hERG current change (%, negative = inhibition) at 10uM” value rises from 6.21% to 14.6%.

Going from CC1CCN(C2(O)C(=O)Nc3ccc(Br)cc32)CC1 (stereo not drawn) to Cc1cc(C(=O)N2CCOCC2)ccc1[N+](=O)[O-], the “hERG current change (%, negative = inhibition) at 10uM” value falls from 19.4% to 9.19%.

First: CCC(C)(C)NC(=O)CN(C(=O)CNS(=O)(=O)c1ccccc1)c1ccc2c(c1)OCCO2
Second: Cc1ccccc1N(CC(=O)NCc1ccco1)C(=O)CNS(=O)(=O)c1ccc(F)cc1
The “hERG current change (%, negative = inhibition) at 10uM” value of the first is higher: 6.92% for the first, -16% for the second.

Compared with Cc1ccc(NP(=O)(c2ccccc2)c2nc3ccccc3s2)cc1 (stereo not drawn), Cc1ccc(Cn2c(Cc3ccccc3)nc3ccccc32)cc1 is lower in “hERG current change (%, negative = inhibition) at 10uM” value: 3.27% for the first, -10.1% for the second.

First: O=C(CN1CCN(C(=O)c2ccco2)CC1)Nc1cccc([N+](=O)[O-])c1
Second: O=C(c1ccco1)N1CCN(C(=S)Nc2cccc([N+](=O)[O-])c2)CC1
The “hERG current change (%, negative = inhibition) at 10uM” value of the first is higher: -49.1% for the first, -63.3% for the second.

Compared with O=C(c1ccc(Cl)c([N+](=O)[O-])c1)N1CCN(C(=O)c2ccco2)CC1, Cc1cc(C(=O)N2CCN(C(=O)c3ccco3)CC2)ccc1[N+](=O)[O-] is lower in “hERG current change (%, negative = inhibition) at 10uM” value: -41.6% for the first, -64.7% for the second.

Going from Cc1cccc(NC(=S)N2CCN(C(=O)c3ccco3)CC2)c1 to O=C(c1ccco1)N1CCN(C(=S)Nc2ccc(F)c(Cl)c2)CC1, the “hERG current change (%, negative = inhibition) at 10uM” value falls from -9.36% to -71.9%.

Compared with COC(=O)c1cc(C(=O)N2CCOCC2)cc([N+](=O)[O-])c1, COC(=O)c1cc(C(=O)N2CCN(C(=O)c3ccco3)CC2)cc([N+](=O)[O-])c1 is lower in “hERG current change (%, negative = inhibition) at 10uM” value: 21.7% for the first, -66.7% for the second.

First: O=C(c1ccco1)N1CCN(C(=S)Nc2cc(F)cc(F)c2)CC1
Second: O=C(c1cc([N+](=O)[O-])cc([N+](=O)[O-])c1)N1CCN(C(=O)c2ccco2)CC1
The “hERG current change (%, negative = inhibition) at 10uM” value of the first is higher: -16.5% for the first, -65.3% for the second.

Going from COC(=O)c1cc(C(=O)N2CCN(c3ccccc3OC)CC2)cc([N+](=O)[O-])c1 to COc1ccccc1N1CCN(C(=O)c2ccc(-c3ccccc3)cc2)CC1, the “hERG current change (%, negative = inhibition) at 10uM” value rises from -34.7% to -5.25%.

First: COc1ccc(OC)c(S(=O)(=O)N2CCC(C(=O)NCc3ccncc3)CC2)c1
Second: COc1ccc(C(=O)N2CCC(n3nccc3NC(=O)C3CC3)CC2)cc1F
The “hERG current change (%, negative = inhibition) at 10uM” value of the first is higher: 16.4% for the first, -26.8% for the second.

Going from CCn1c(O)c(/C=N/NC(=O)c2ccccc2)c(=O)n(CC)c1=S to CS(=O)(=O)c1ccc(C(=O)NCc2ccccc2F)cc1, the “hERG current change (%, negative = inhibition) at 10uM” value falls from 13.6% to 6.24%.

Going from COc1ccc(OCC(=O)N/N=C2\CCc3ccccc32)cc1 to Cc1cc(C)cc(OCC(=O)NC2CCCc3ccccc32)c1 (stereo not drawn), the “hERG current change (%, negative = inhibition) at 10uM” value rises from -23.9% to -1.2%.

Going from CCOC(=O)C1=C(C)N=C2SC(C)C(=O)N2C1c1cccc(F)c1 (stereo not drawn) to CC1=C(C(N)=O)C(c2cccs2)n2nc(-c3cccc(Cl)c3)nc2N1 (stereo not drawn), the “hERG current change (%, negative = inhibition) at 10uM” value falls from -3.16% to -24.9%.

Compared with CCOC(=O)c1nnn(-c2nonc2N)c1CN(CC)CC, CCOC(=O)Nc1nnc(Cc2ccc(Cl)c(Cl)c2)s1 is higher in “hERG current change (%, negative = inhibition) at 10uM” value: -7.44% for the first, 5.09% for the second.

First: Cc1cc(-c2ccco2)n2c(nc3ccccc32)c1C#N
Second: Cc1nc2ccccc2n1Cc1ccccc1
The “hERG current change (%, negative = inhibition) at 10uM” value of the first is lower: -25.9% for the first, 15.8% for the second.

Compared with O=C(O)CC1S/C(=N\N=C2CCCCCC2)N(c2ccccc2)C1=O (stereo not drawn), O=C(NCCC1=CCCCC1)C1CCN(c2nc3ccccc3o2)CC1 is lower in “hERG current change (%, negative = inhibition) at 10uM” value: 9.08% for the first, -13.9% for the second.

First: O=C(/C=C/c1ccccc1)N1CCN(C(=O)c2ccco2)CC1
Second: O=C(/C=C/c1ccccc1[N+](=O)[O-])N1CCN(C(=O)c2ccco2)CC1
The “hERG current change (%, negative = inhibition) at 10uM” value of the first is higher: -28.6% for the first, -45.6% for the second.

Going from O=C(/C=C/c1cccc([N+](=O)[O-])c1)N1CCN(C(=O)c2ccco2)CC1 to O=C(c1cccc([N+](=O)[O-])c1)N1CCN(C(=O)c2ccco2)CC1, the “hERG current change (%, negative = inhibition) at 10uM” value rises from -64.8% to -10.8%.

First: O=C(c1ccco1)N1CCN(C(=O)c2ccccc2[N+](=O)[O-])CC1
Second: O=C(CNS(=O)(=O)c1ccccc1)N1CCN(Cc2ccccc2)CC1
The “hERG current change (%, negative = inhibition) at 10uM” value of the first is higher: 22.4% for the first, 5.89% for the second.

Going from Cc1cc(C)cc(OCC(=O)NC(C)c2ccccc2)c1 (stereo not drawn) to Cc1cc(C)cc(NC(=O)CCCn2nc(C)c3c(C)n(-c4ccccc4)nc3c2=O)c1, the “hERG current change (%, negative = inhibition) at 10uM” value falls from 15.2% to -4.07%.

Compared with Fc1ccc(C(CCNCc2cccs2)c2ccco2)cc1 (stereo not drawn), O=S(=O)(NCCC(c1ccc(F)cc1)c1ccco1)c1ccccc1 (stereo not drawn) is higher in “hERG current change (%, negative = inhibition) at 10uM” value: -66.8% for the first, -7.77% for the second.

Compared with Cc1ccc(S(=O)(=O)NCCC(c2ccc(F)cc2)c2ccco2)cc1 (stereo not drawn), Cc1ccc(S(=O)(=O)NCCC(c2ccccc2)c2ccco2)cc1 (stereo not drawn) is lower in “hERG current change (%, negative = inhibition) at 10uM” value: 10.8% for the first, 0.23% for the second.

First: Cc1ccc(C(CCN)c2ccco2)cc1 (stereo not drawn)
Second: Cc1ccc(C(CCNC(C)c2cccs2)c2ccco2)cc1 (stereo not drawn)
The “hERG current change (%, negative = inhibition) at 10uM” value of the first is higher: -2.63% for the first, -57.1% for the second.

Compared with CC(C(=O)NC1C(=O)N2C(C(=O)O)=C(CSc3nnnn3C)CSC12)n1cc(Br)cn1 (stereo not drawn), Cc1ccc(-n2c(SCC(=O)N3CCOCC3)nnc2-c2ccncc2)cc1C is lower in “hERG current change (%, negative = inhibition) at 10uM” value: 25.1% for the first, -10.6% for the second.

First: CN(C)C(=O)CSc1nnc([C@H](Cc2ccccc2)NC(=O)OC(C)(C)C)o1
Second: CCOc1ccccc1NC(=O)C(C)CC (stereo not drawn)
The “hERG current change (%, negative = inhibition) at 10uM” value of the first is higher: 5.98% for the first, -6.76% for the second.

Compared with CC1(C)CC(=O)C=C(c2ccc(I)cc2)C1, Cc1ccc(NC(=O)C2CCCN2C(=O)c2cccs2)c(C)c1 (stereo not drawn) is higher in “hERG current change (%, negative = inhibition) at 10uM” value: -2.72% for the first, 12.7% for the second.

First: CCn1c(CN2CCN(c3ccc(Cl)cc3)CC2)nc2ccccc21
Second: Cn1c(CN2CCN(c3ccc(Cl)cc3)CC2)nc2ccccc21
The “hERG current change (%, negative = inhibition) at 10uM” value of the first is lower: -55.3% for the first, -14.3% for the second.

First: Cc1cccc(Cn2c(Cc3ccccc3)nc3ccccc32)c1
Second: c1ccc(Cc2nc3ccccc3n2Cc2ccccc2)cc1
The “hERG current change (%, negative = inhibition) at 10uM” value of the first is higher: -24.6% for the first, -53.4% for the second.

Going from COc1ccc(N2CCN(Cc3nc4ccccc4n3C)CC2)cc1 to Cl.Clc1ccc(Cn2c(CN3CCCC3)nc3ccccc32)cc1, the “hERG current change (%, negative = inhibition) at 10uM” value falls from -18.2% to -74.4%.

Going from OCCCc1nc2ccccc2n1Cc1ccccc1 to ClCc1nc2ccccc2n1Cc1ccccc1, the “hERG current change (%, negative = inhibition) at 10uM” value rises from 7.46% to 10.6%.

First: O=C(Cn1c(NCCO)nc2ccccc21)N1CCN(Cc2ccccc2)CC1
Second: CC(O)CNc1nc2ccccc2n1CC(=O)N1CCN(Cc2ccccc2)CC1 (stereo not drawn)
The “hERG current change (%, negative = inhibition) at 10uM” value of the first is higher: -9.47% for the first, -22.6% for the second.

Compared with c1ccc(Cn2c(CN3CCCC3)nc3ccccc32)cc1, CC(c1nc2ccccc2n1Cc1ccccc1)N1CCCCC1 (stereo not drawn) is lower in “hERG current change (%, negative = inhibition) at 10uM” value: -64.6% for the first, -65% for the second.

Going from CCc1nc2ccccc2n1CC(=O)N1CCN(Cc2ccccc2)CC1 to CC(O)c1nc2ccccc2n1Cc1ccccc1 (stereo not drawn), the “hERG current change (%, negative = inhibition) at 10uM” value rises from -61.5% to 3.15%.

First: CC1=NNC(=O)C1CC(=O)N/N=C/c1ccc(C)o1 (stereo not drawn)
Second: Cc1ccc(CCC(=O)Nc2ncc(Cc3cccc(Cl)c3Cl)s2)o1
The “hERG current change (%, negative = inhibition) at 10uM” value of the first is lower: 10.7% for the first, 51.7% for the second.

Going from CC(=O)OC(C)C(=O)NS(=O)(=O)c1ccc(C)cc1 (stereo not drawn) to CCN(CC)C(=S)SCC(=O)Nc1ccc(S(N)(=O)=O)cc1, the “hERG current change (%, negative = inhibition) at 10uM” value falls from 12.3% to 3.17%.

Going from CCOC(=O)COc1cccc2c(=O)n(CC(=O)N3CCN(C(=O)OCC)CC3)ccc12 to O=C(NCCS(=O)(=O)N1CCN(c2ccccc2F)CC1)c1cc(=O)c2ccccc2o1, the “hERG current change (%, negative = inhibition) at 10uM” value rises from 7.65% to 15%.

First: CC(C)C(=O)Nc1ncc2c(n1)CC(c1cccs1)CC2=O (stereo not drawn)
Second: Cc1cc(C)nc(N2CCC(C(=O)NC3CCCc4ccccc43)CC2)n1 (stereo not drawn)
The “hERG current change (%, negative = inhibition) at 10uM” value of the first is lower: -17.3% for the first, 17.6% for the second.

Going from Cc1nc2ccccc2n1Cc1ccc(Cl)cc1 to OCc1nc2ccccc2n1Cc1ccc(Cl)cc1, the “hERG current change (%, negative = inhibition) at 10uM” value rises from -2.56% to 8.87%.

Compared with COc1ccc(OC)c(/C=C/C(=O)OCC(=O)NC2CCCCCCC2)c1, Cc1oc(-c2ccccc2F)nc1CN1CCC(C(=O)NC2CC2)CC1 is lower in “hERG current change (%, negative = inhibition) at 10uM” value: -4.68% for the first, -34.3% for the second.

First: Cc1ccccc1-c1nc(CN2CCC(C(=O)NCCCN3CCOCC3)CC2)c(C)o1
Second: Cc1ccccc1-c1nc(CN2CCC(C(=O)NCCC3=CCCCC3)CC2)c(C)o1
The “hERG current change (%, negative = inhibition) at 10uM” value of the first is higher: -10.8% for the first, -66.7% for the second.

First: Cc1oc(-c2ccccc2F)nc1CN1CCC(C(=O)NC2CCCc3ccccc32)CC1 (stereo not drawn)
Second: Cc1oc(-c2ccccc2F)nc1CN1CCC(C(=O)NCCC2=CCCCC2)CC1
The “hERG current change (%, negative = inhibition) at 10uM” value of the first is higher: -63.9% for the first, -71.8% for the second.
